Only some compounds are listed: those with a hit (about 19% of all), similar ones and a draw of the others.
MCF10A rereplic = A quantitative high throughput screen for small molecules that induce DNA re-replication in MCF 10a normal breast cells | MCF 10A DNA re-replication, Hoechst nuclear intensity, 48 h | Potency, µM (titrated, usually from 46.1 µM), inactives show at the highest dose activity, positive = re-replication, actives largely listed as activators | 350,000 tested, 2.9% active | AID 624296, 2012; note: potency is the fitted concentration of half-maximal effect; % of control where 0% means no effect; nearly all actives have a fitted effect of over 50% in size
IL1B secr inh = qHTS for Inhibitors of Inflammasome Signaling: IL-1-beta AlphaLISA Primary Screen | activity change, % at 57.5 µM | 360,000 tested, 4.7% active | THP-1 LPS/ATP IL-1B secretion, AlphaLISA, 16 h; hits give low values | AID 743279, 2014; in the data active = activity change below about -50%; inconclusive = mostly about -30% to -49%; note: % is set by controls: 0 for no effect and ±100 for the full control effect
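THP-1 cells pretreated 1 hr with compounds (up to 57.5 uM final), then stimulated with LPS (250 ng/mL final) plus ATP (1.25 mM final); secreted IL-1B measured by AlphaLISA after 16 hr, decreased signal indicating inhibition.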
SW480 rerep = A quantitative high throughput screen for small molecules that induce DNA re-replication in SW480 colon adenocarcinoma cells; SW480 DNA re-replication, Hoechst DNA content imaging, 48 h; Potency, µM (series often up to 46.1 µM), without a hit: at the highest dose re-replication activation, actives largely listed as activators; AID 624297, 2012; 340,000 tested, 1.8% active; note: potency is the fitted concentration of half-maximal effect; % of control where 0% means no effect; nearly all actives have a fitted effect of over 55% in size
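Image-based DNA-content assay: after two days of treatment, nuclei were labelled with the DNA dye Hoechst and imaged, and hits were compounds raising the count of nuclei showing high fluorescence intensity.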
Chronic BCR inh = qHTS Assay to Find Inhibitors of Chronic Active B-Cell Receptor Signaling | 340,000 tested, 0.05% active | Potency, µM (top dose mostly 46.1 µM), for the others: at the highest dose activity change, negative = inhibition, most hits filed as inhibitors | ABC-DLBCL IkBa-CBG/CBR reporter, luminescence ratio, 4 h; active = well fitted inhibition curve with a large enough effect in the signal ratio, with a control signal flat, not every such curve was filed as active; inconclusive = small, poorly fitted or top-dose-only effect, or effect the other way, or a change in a side signal; the % refers to the signal ratio;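 note: potency is the fitted concentration of half-maximal effect; plate controls were basal doxycycline-induced cells for no effect and cells given 10 µM MG132 for full effect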
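Concentration-response series (up to 46 uM) were applied to TMD8 dual-reporter cells for 4 h at 37C with doxycycline. Green/red ratio, after filter-overlap correction, defined %Activity; red signal alone was normalised to basal cells and zero luminescence.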
DT40 TDP1 CPT = qHTS for Inhibitors of human tyrosyl-DNA phosphodiesterase 1 (TDP1): qHTS in cells in presence of CPT; AID 686979, 2013; Potency, µM (titrated, usually from 46.2 µM), for inactives: at the top dose activity change, negative = growth inhibition, most hits filed as inhibitors; 420,000 tested, 12% active; chicken DT40 Tdp1-/-;hTDP1 cells + 20 nM CPT, ATP luminescence, 48 h; note: potency is the fitted concentration of half-maximal effect; % is set by controls: 0 for no effect and ±100 for the full control effect; nearly all actives have a fitted effect of over 55% in size
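Chicken DT40 Tdp1-/- cells complemented with human TDP1, 400 cells/well, exposed to compounds plus 20 nM camptothecin for at least 48 h at 37 C; viability read as ATP content by CellTiter-Glo luminescence.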
DT40 TDP1 no CPT = qHTS for Inhibitors of human tyrosyl-DNA phosphodiesterase 1 (TDP1): qHTS in cells in absence of CPT; DT40 Tdp1-/- hTDP1 cells, no CPT, ATP luminescence, 48 h; Potency, µM (series often up to 46.2 µM), for the others: at the highest dose activity change, negative = growth inhibition, actives largely listed as inhibitors; 420,000 tested, 15% active; AID 686978, 2013; note: potency is the fitted concentration of half-maximal effect; % is set by controls: 0 for no effect and ±100 for the full control effect; nearly all actives have a fitted effect of over 55% in size
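DT40 Tdp1-/-;hTDP1 cells, no CPT (DMSO vehicle only), 400 cells/well; compounds pin-transferred; ≥48 hr, 37 °C; CellTiter-Glo 30 min RT dark, luminescence read.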
* = called active by the depositor; ? = inconclusive; nt = no result shown; [ ] = remark or other dose. Unless noted, calls come from the whole dose curve; as a rule, active = well fitted curve in the direction sought with a large enough effect; inconclusive = small, poorly fitted or top-dose-only effect, or another doubt; inactive = no such curve, though single readings can be large; an effect the other way counts as inactive or inconclusive.

SMILES | MCF10A rereplic | IL1B secr inh | SW480 rerep | Chronic BCR inh | DT40 TDP1 CPT | DT40 TDP1 no CPT
COc1ccc(Cl)cc1C(=O)Nc1cccnc1Cl | -2% | -19 | -3% | -5% | 6% | -13%
CC(NC(=O)COC(=O)c1cc(S(=O)(=O)N2CCOCC2)ccc1F)c1ccccc1 (configuration not stated) | 2% | -24 | -2% | 4% | 11% | -7%
Cc1ccc(-n2c(N)c(C(=O)Nc3c(C)n(C)n(-c4ccccc4)c3=O)c3nc4ccccc4nc32)cc1 | 1% | -30 | 1% | -1% | ? | ?
CCN(CC)c1ccc(C(=O)N2CCc3c([nH]c4ccccc34)C2c2ccc(F)cc2)cc1 (configuration not stated) | nt | nt | nt | nt | 2.9µM* | ?
Cc1ccc(-c2nc3c(c(=O)c4ccccc4n3C)c(=O)n2Cc2ccco2)cc1 | 2% | nt | 18µM* | 9% | 7% | ?
CC(/C=C/c1ccc(N(C)C)cc1)=N/N=C1/NC(=O)CC(C(=O)Nc2ccc(Cl)cc2)S1 (configuration not stated) | 6.5µM* | -6 | 21µM* | -3% | -28% | -23%
CCc1nnc2n1N=C(c1ccc(Br)cc1)CS2 | 6% | 0 | -1% | 6% | -4% | -12%
CCOc1ccc(C(=O)NCC(C)C)cc1 | -11% | -8 | -7% | nt | 3% | -1%
Cc1cc(C(=O)N2CCN(c3ccc([N+](=O)[O-])cc3)CC2)c(C)o1 | 3.7µM* | -20 | 4.1µM* | 1% | ? | ?
C/C(=N\Nc1ccccn1)c1ccc2c(c1)OCO2 | -6% | -6 | -6% | -2% | 18µM* | ?
CCOC1=C2CN(S(=O)(=O)c3ccc(C)cc3)C(c3ccc(CC)cc3)CC2N(S(=O)(=O)c2ccc(C)cc2)C(c2ccc(CC)cc2)C1 (configuration not stated) | nt | 9 | nt | nt | 3.7µM* | 2.1µM*
COc1ccc(CCNC(=O)c2ccc(N(C)S(=O)(=O)c3ccc(C)cc3)cc2)cc1OC | -4% | -4 | -3% | 0% | 21µM* | 21µM*
COc1ccccc1NC(=O)CC(=O)CSc1nnc(-c2ccc(C)cc2)n1-c1ccccc1 | -2% | 1 | -65% | -6% | 2% | -13%
CCOc1ccc(-n2c(SCc3cc(=O)oc4cc(C)ccc34)nnc2-c2cccnc2)cc1 | 1% | -54* | 2% | -14% | ? | ?
CCOC(=O)N1CCN(S(=O)(=O)c2ccc(OCC(=O)OC)c(Cl)c2)CC1 | 0% | -91* | 6% | 1% | 0% | -4%
COc1ccccc1/C=C1\Oc2cc(OC(=O)N3CCOCC3)ccc2C1=O | ? | -9 | ? | -1% | 15µM* | 23µM*
COc1cc(C(=O)OCCCN(C)C)cc(OC)c1OC | 5% | -7 | -132% | -1% | 21% | -15%
COc1cccc(/C=N/Nc2cc(-n3nc(C)cc3-c3ccccc3)ncn2)c1O | 3.7µM* | 58 | ? | -7% | 0.82µM* | 0.65µM*
O=c1cc(CO)[nH]cc1OCc1ccccc1 | -1% | -9 | -85% | 0% | 4% | -24%
COc1cc(Cl)ccc1OCc1cc(C(=O)N2CCCCC2c2cccnc2)no1 (configuration not stated) | -22% | -11 | -8% | 8% | 5.8µM* | ?
COc1ccc(C(C)(O)c2nc(-c3cccc(C(C)C)c3)cs2)cc1 (configuration not stated) | nt | 11 | nt | nt | ? | ?
Cc1cc(N2CCCCC2C)nc(-c2ccccc2O)n1 (configuration not stated) | 18% | -10 | ? | 28% | 23µM* | 21µM*

High-throughput results: PubChem BioAssay, National Center for Advancing Translational Sciences (NCATS)
